Assay outcomes as filed in PubChem BioAssay.
In the library only some 3.1% were active in any assay of this set; here they are far more common.
Neddyl block: cullin neddylation inhibition | P61081+Q13564 | TR-FRET cullin neddylation, biochemical | calls only at 25 µM | actives 0.58% (n = 360,000) | AID 651699; in the data active means inhibition above about 36%
Rin1-Abl PPI inh: human Rin1-Abl interaction inhibition; P00519+Q13671; TR-FRET Rin1/Abl binding, biochemical; inhibition, % at 7.35 µM; actives 0.4% (n = 360,000); AID 588664; in the data active means inhibition above about 5%, passing the limit was not always enough
UHRF1 MBD2 ctr: human UHRF1 methylated DNA binding inhibitors | UHRF1 binding to methylated oligo, TR-FRET | inhibition, % at 4.4 µM | actives 0.75% (n = 370,000) | AID 687016; in the data active means inhibition above about 21%;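 further: UHRF1 SRA domain binding a hemimethylated CpG hairpin DNA probe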
Target sequence (Q96T88 whole entry, looked up, the tested form may be a part): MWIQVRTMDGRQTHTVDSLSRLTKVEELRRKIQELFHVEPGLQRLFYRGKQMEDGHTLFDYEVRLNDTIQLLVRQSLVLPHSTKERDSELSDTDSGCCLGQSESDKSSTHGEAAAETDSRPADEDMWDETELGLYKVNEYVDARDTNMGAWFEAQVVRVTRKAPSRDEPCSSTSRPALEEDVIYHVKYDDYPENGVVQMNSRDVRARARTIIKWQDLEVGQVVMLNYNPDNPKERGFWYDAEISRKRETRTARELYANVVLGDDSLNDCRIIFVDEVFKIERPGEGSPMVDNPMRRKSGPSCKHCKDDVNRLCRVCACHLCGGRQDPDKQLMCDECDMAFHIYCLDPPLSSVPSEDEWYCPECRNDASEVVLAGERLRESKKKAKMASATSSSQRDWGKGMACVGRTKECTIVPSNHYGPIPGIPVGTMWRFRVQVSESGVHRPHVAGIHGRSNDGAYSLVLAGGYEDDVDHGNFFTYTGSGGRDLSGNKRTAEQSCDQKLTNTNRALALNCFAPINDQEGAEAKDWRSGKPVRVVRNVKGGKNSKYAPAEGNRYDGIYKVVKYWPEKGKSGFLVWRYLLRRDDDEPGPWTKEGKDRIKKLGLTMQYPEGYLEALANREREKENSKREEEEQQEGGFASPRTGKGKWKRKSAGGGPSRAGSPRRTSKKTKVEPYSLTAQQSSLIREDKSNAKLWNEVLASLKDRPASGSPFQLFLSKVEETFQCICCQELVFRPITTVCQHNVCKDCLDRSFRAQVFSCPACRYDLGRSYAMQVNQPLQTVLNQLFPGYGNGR
LEDGF integ inh: blocks HIV-1 LEDGF/p75-dependent DNA integration; TR-FRET IN-LEDGF/p75 DNA integration, Eu/Cy5; inhibition, % at 3.7 µM; actives 0.64% (n = 370,000);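 active means inhibition above the screen-wide mean plus 3 SD, cut at about 13% in these data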;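 further: signal is the Cy5 over europium emission ratio at 671 and 618 nm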
MBD2 DNA inh: blocks human MBD2 binding to methylated DNA; Q9UBB5; TR-FRET, MBD2 binding to methylated oligonucleotide; inhibition, % at 4.4 µM; actives 0.31% (n = 370,000); AID 686964; in the data active means inhibition above about 13%
proKLK7 act: proKLK7 (human) activation, primary screen | P49862 | purified proKLK7, EDANS-DABCYL substrate fluorescence; 100% is mature enzyme control, 0% vehicle | activation, % at 7 µM | actives 0.9% (n = 370,000) | AID 652039;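 active means activation above the mean of all tested compounds plus 3 SD, computed per campaign excluding outliers beyond control limits, cut at about 13% in these data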
Hits are given with their value; n = inactive; x = not tested or not shown; + = active, no number.

SMILES	Neddyl block	Rin1-Abl PPI inh	UHRF1 MBD2 ctr	LEDGF integ inh	MBD2 DNA inh	proKLK7 act
O=S(=O)(NCc1ccc2c(c1)OCO2)c1cccc(F)c1	n	n	n	n	n	n
O=C(Nc1nc2ncccn2c1-c1ccc(F)c(F)c1)c1ccccc1	x	x	n	n	n	n
NC(=S)Nc1cc2ccccc2c2ccccc12	n	n	n	n	n	14
CC1CCCCC1NC(=O)COC(=O)CN1C(=O)c2ccccc2C1=O (stereo not drawn)	n	n	n	n	n	n
COc1cccc(N(CC(=O)NCCSc2ccc(Cl)cc2)S(C)(=O)=O)c1	n	n	27	n	n	n
OCC[C@@H]1C[C@H](O)[C@@H](O)[C@@]2(OCc3cc(C(F)(F)F)ccc32)O1	n	n	22	n	n	n
O=C(CSc1nnnn1-c1cccnc1)Nc1ccccc1F	n	n	n	n	n	n
Cc1c2c(=O)n(-c3nc4ccccc4s3)nc-2cc(O)n1Cc1ccccc1	+	n	x	x	x	x
CC(NC(=O)C(=S)N1CCN(C)CC1)c1ccccc1 (stereo not drawn)	n	n	21	n	n	n
N[C@@H](Cc1cnc[nH]1)C(=O)Nc1ccc2ccccc2c1	n	n	n	n	n	n
Cn1c(C(=O)N2CCCC(C(=O)NCCCSC3CCCCC3)C2)cc2sccc21 (stereo not drawn)	n	n	61	n	n	n
COc1ccc(C(C)(NC(C)=O)c2nc(-c3ccccc3OC)cs2)cc1 (stereo not drawn)	n	n	n	n	n	n
O=C(O)C/C(=C\c1cc(Cl)c2c(c1)OCO2)c1nc2ccccc2s1	n	n	n	n	n	n
COc1cccc(C#Cc2cnc3c(c2)C(=O)N([C@@H](C)CO)C[C@H](C)[C@H](CN(C)C(=O)C2CCC2)O3)c1	n	n	22	n	n	n
CCNc1oc(/C=C/c2ccc(OCC)cc2)nc1C#N	+	n	n	n	n	n
COc1ccc(S(=O)(=O)O)cc1P(=O)(c1ccccc1)c1ccccc1	n	n	n	n	n	n
CCN(C(=O)CN1CCC(C(=O)OC)CC1)c1c(N)n(Cc2ccccc2)c(=O)[nH]c1=O	n	n	n	n	n	n
CC(C)NC(=S)Nc1ccc2cn[nH]c2c1	n	n	23	n	n	n
COC(=O)C1CCN(CC(=O)Nc2ccc3c(c2)OCCO3)CC1	n	n	n	n	n	n
COC(=O)c1sccc1NC(=O)Nc1ccccc1F	n	n	23	n	n	n
CCCC(NC(=O)COc1cc2c(c3oc(=O)c(C)c(C)c13)CCC(C)(C)O2)C(=O)O (stereo not drawn)	x	n	n	n	n	n
O=C(Cc1cccs1)N(Cc1ccco1)C1(C(=O)NC2CCCCC2)CCCCC1	n	n	n	n	n	n
COc1ccc(-c2c(C)n([O-])c(C)c(-c3ccccc3)[n+]2=O)cc1OC	n	n	n	n	n	n
CC(C)(C)C(=O)NNC(=O)C1CC1(c1ccccc1)c1ccccc1 (stereo not drawn)	n	n	n	n	n	n
NC(=O)Cn1c(=O)n(Cc2ccco2)c(=O)c2c3c(sc21)CCCCC3	n	n	21	n	n	n
SMILES	Neddyl block	Rin1-Abl PPI inh	UHRF1 MBD2 ctr	LEDGF integ inh	MBD2 DNA inh	proKLK7 act
CN=C1CC(SC)=C1c1ccc(C)cc1	n	n	n	n	n	n
Cc1cc([N+](=O)[O-])c2ccccc2c1NS(=O)(=O)c1ccccc1	n	n	n	n	n	n
CC(=Nc1ccc(C)cc1)c1sc2ccccc2c1O	n	n	n	n	n	n
CCOC1=C2CN(S(=O)(=O)c3ccc(C)cc3)[C@H](c3ccccc3)C[C@@H]2N(S(C)(=O)=O)[C@H](c2ccccc2)C1	n	n	28	n	n	n
c1ccc(CSC2=NNC(c3ccccn3)S2)cc1 (stereo not drawn)	+	n	n	n	n	n
Cc1cccc(N(CC(=O)NC2CCCC2)C(=O)CNC(=O)c2ccco2)c1C	n	n	n	n	n	n
O=C(C(O)c1ccccc1)N1CCN(S(=O)(=O)c2ccc(C(F)(F)F)cc2)CC1 (stereo not drawn)	n	x	n	n	n	n
CCOC(=O)CCc1c(C)c2ccc(OCC)c(C)c2oc1=O	x	x	n	n	n	n
COCCNC(=O)C1(C)CCN(C(=O)c2sc(-c3ccccc3)nc2C)C1 (stereo not drawn)	n	n	n	n	n	n
CC(C)NC(=O)C1(C)Cc2c(-c3cccc(C(F)(F)F)c3)ccnc2O1 (stereo not drawn)	n	n	37.6	n	n	n
CCOc1ccccc1NC(=O)CN1c2cccc3cccc(c23)S1(=O)=O	+	n	n	n	n	n
COc1ccc(CNCC(O)(c2ccc(Cl)cc2)c2ccc(Cl)cc2)cc1	n	n	n	n	n	n
Cc1ccccc1C(=O)N1CCC(C(=O)Nc2ccc(S(=O)(=O)N3CCOCC3)cc2)CC1	n	n	n	n	n	n
CC1CC(C)CN(C(=O)c2cc3cc(Br)cc(Br)c3o2)C1 (stereo not drawn)	n	n	47	n	n	n
CC[C@@]1(C(=O)OC)N[C@H](CN(C)C(=O)Nc2ccc(C(F)(F)F)cc2)[C@@H]2C(=O)N(C)C(=O)[C@@H]21	n	n	22	n	n	n
Cc1nc(SC(C)C(=O)c2c(N)n(C)c(=O)n(C)c2=O)c2c(C)c(C)sc2n1 (stereo not drawn)	n	n	n	n	n	n
CC(C)(C)c1cc(CCC(=O)NCCc2ccccn2)cc(C(C)(C)C)c1O	n	n	n	n	n	n
CCCCNc1nc(Cl)nc(Nc2ccc(C)cc2)n1	n	n	21.3	n	n	n
Nc1ncnc2c1ncn2[C@@H]1O[C@H](COP(=O)(O)OP(=O)(O)OP(=O)(O)O)[C@@H](O)[C@H]1O	+	n	n	n	n	n
Cc1ccccc1-c1cc2nc(NCc3ccc(N(C)C)cc3)n(C)c(=O)c2s1	n	n	n	n	n	n
CCCCN(C(=O)C1CCN(C(=O)c2ccccc2C)CC1)c1c(N)n(CCCC)c(=O)[nH]c1=O	n	n	n	n	n	n
CC(C)C[C@@H](CN)NC(=O)c1nc[nH]c1C(=O)N[C@@H](Cc1c[nH]c2ccccc12)C(=O)CNC[C@H](C)NC(=O)c1nc[nH]c1C(=O)N[C@@H](CC(=O)O)C(=O)O	n	n	22	n	n	n
Cc1ccccc1NC1=NC(=S)N(CC(N)=O)C12CCOC(C)(C)C2 (stereo not drawn)	n	n	n	n	n	n
CC(=O)N1CCN(c2nnc(-c3ccccc3)c3ccccc23)CC1	n	n	n	n	n	n
C(=Nc1ccc(Nc2ccccc2)cc1)c1ccc2ccccc2c1	n	14	x	x	x	x
C[C@@]12C(=O)N(c3cccc(F)c3)C(=O)N1[C@@H]1c3ccccc3OC[C@@H]1[C@H]2c1ccccc1	n	n	n	n	n	n
COC(=O)c1ccc2nc(-c3cccc(Cl)c3)c(Cc3ccccc3OC)n2c1	n	n	21	n	n	n
